Our source for the outcome and AC50 values is PubChem BioAssay (EPA / NIEHS).

Inconclusive results are not listed. Active and inactive are the calls of the source. Rule for the calls, unless noted: active = hit-call score of the fitted dose curve at least 0.9, where 1 is the maximum; inconclusive = response in the unintended direction; inactive = score below 0.9.

Read-out in test [1]: sulfotransferase (SULT2A), SULT2A1 (gene 6822)
Kind of test: CLD_SULT2A_6hr: CellzDirect (CLD) Gene Expression Assay for sulfotransferase (SULT2A) at 6 hours (AID 2283669).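 Note: hits raise transcript level above the DMSO vehicle baseline.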 The method, boiled down: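 Primary human hepatocytes from two donor preparations were dosed daily with chemicals or 0.2% DMSO and harvested at 6 h. Transcript induction read by qNPA chemiluminescence, fitted for gain of signal relative to DMSO; morphology-based cytotoxicity annotated.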

Read-out in test [2]: glucuronosyltransferase (UGT1A1), UGT1A1 (gene 54658)
Briefly: CLD_UGT1A1_6hr: CellzDirect (CLD) Gene Expression Assay for glucuronosyltransferase (UGT1A1) at 6 hours (AID 2283672). The essentials: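 Primary human hepatocytes from two donor preparations, dosed with fresh solutions in 0.2% DMSO, harvested at 6 h. UGT1A1 mRNA measured by qNPA chemiluminescence; induction fitted upward versus DMSO.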

Read-out in test [3]: xenobiotic metabolism (CYP1A1), CYP1A1 (gene 1543)
Briefly: CLD_CYP1A1_24hr: CellzDirect (CLD) Gene Expression Assay for xenobiotic metabolism (CYP1A1) at 24 hours (AID 2283673).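 Note: CYP1A1 mRNA level by quantitative nuclease protection with chemiluminescence.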 The essentials:
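Primary human hepatocytes dosed daily with fresh solutions in 0.2% DMSO vehicle. mRNA measured at 24 h by quantitative nuclease protection assay with chemiluminescence; gain-of-signal fit versus DMSO, with morphology-based cytotoxicity flags.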

Read-out in test [4]: Cytochrome P450 2B6 (Homo sapiens) (UniProt P20813)
Kind of test: CLD_CYP2B6_6hr: CellzDirect (CLD) Gene Expression Assay for xenobiotic metabolism (CYP2B6) at 6 hours (AID 2283677).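 Note: actives raise CYP2B6 transcript above DMSO baseline so AC50 marks an inducer.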 The essentials: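 Primary human hepatocytes dosed with chemicals at multiple concentrations, vehicle 0.2% DMSO; CYP2B6 mRNA induction measured 6 h after dosing by quantitative nuclease protection assay with chemiluminescence, gain of signal fitted relative to DMSO.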

Test [5] can be described thus: CCTE_Padilla_ZF_144hpf_TERATOSCORE: (Legacy) CCTE's 144 Hour Post-fertilization zebrafish Assay Teratoscore, Padilla Lab (AID 2283679; active = hit-call score of the fitted dose curve at least 0.9, where 1 is the maximum; inactive = score below 0.9;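 for AC50: zebrafish embryos with chorions exposed by immersion from 6-8 hpf to 5 dpf with daily renewal; teratogenicity score from eye scoring of death hatching and malformations at 144 hpf; higher score means more developmental defects relative to DMSO baseline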). The method, boiled down:
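Larvae scored by eye at 144 hpf for death, hatching and malformations after a day in clean Hanks'. Before that, daily-renewed exposure at 80 uM (0.4% DMSO, 26C) from roughly 6-8 hpf through 5 dpf, 4 embryos per chemical.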

Read-out in test [6]: Cytochrome P450 3A4 (Homo sapiens) (UniProt P08684)
Briefly: CLD_CYP3A4_6hr: CellzDirect (CLD) Gene Expression Assay for xenobiotic metabolism (CYP3A4) at 6 hours (AID 2283680). The method, boiled down:
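Primary human hepatocytes (two donor preparations) dosed; CYP3A4 mRNA harvested at 6 h and quantified by qNPA chemiluminescence. Gain of signal fitted against 0.2% DMSO vehicle; cytotoxicity flagged by phase-contrast morphology.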

Test [7] is described as follows: CLD_ACTIN_6hr: CellzDirect (CLD) Gene Expression Assay for Baseline Control (Actin) at 6 hours (AID 2283676).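 Note: active means increased actin mRNA relative to DMSO vehicle.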 The essentials: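 Primary human hepatocytes dosed with fresh chemical solutions (vehicle 0.2% DMSO), harvested at 6 h. Actin mRNA quantified by quantitative nuclease protection assay with chemiluminescent read-out, as background control relative to DMSO.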

Read-out in test [8]: Cytochrome P450 (CYP24A1_1), CYP24A1 (gene 1591)
Briefly: LTEA_HepaRG_CYP24A1_1: Life Technologies and Expression Analysis (LTEA) Assay for Cytochrome P450 (CYP24A1_1) using HepaRG (AID 2283671; active = hit-call score of the fitted dose curve at least 0.9, where 1 is the maximum; inactive = score below 0.9). The following applies: mRNA level, 48 h; actives raise or lower the signal. The method, boiled down:
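HepaRG, 48 h exposure, 8-pt half-log series from 100 uM in 0.5% DMSO, duplicates. Readout: TaqMan qRT-PCR of CYP24A1 mRNA, housekeeping-normalized (ACTB/GAPDH/POLR2A). Bidirectional curve fit vs DMSO baseline.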

The nature of test [9]: CLD_ACTIN_24hr: CellzDirect (CLD) Gene Expression Assay for Baseline Control (Actin) at 24 hours (AID 2283670). The essentials: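 Primary human hepatocytes dosed over multiple concentrations with 0.2% DMSO vehicle; actin mRNA measured at 24 h by qNPA chemiluminescence. Background control endpoint, fitted as gain of signal versus DMSO.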
Read-out in test [10]: ABC Transporter (ABCB11), ABCB11 (gene 8647)
Kind of test: CLD_ABCB11_6hr: CellzDirect (CLD) Gene Expression Assay for ABC Transporter (ABCB11) at 6 hours (AID 2283675).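 Note: hits raise ABCB11 mRNA level so AC50 marks induction.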 The method, boiled down: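 Human primary hepatocytes (two donor preparations) given fresh chemical daily at multiple concentrations, vehicle 0.2% DMSO. ABCB11 mRNA induction measured 6 h after dosing by qNPA chemiluminescence versus DMSO; cytotoxicity annotated from morphology.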

Sequence of Cytochrome P450 3A4 (Homo sapiens) (P08684 whole entry, looked up): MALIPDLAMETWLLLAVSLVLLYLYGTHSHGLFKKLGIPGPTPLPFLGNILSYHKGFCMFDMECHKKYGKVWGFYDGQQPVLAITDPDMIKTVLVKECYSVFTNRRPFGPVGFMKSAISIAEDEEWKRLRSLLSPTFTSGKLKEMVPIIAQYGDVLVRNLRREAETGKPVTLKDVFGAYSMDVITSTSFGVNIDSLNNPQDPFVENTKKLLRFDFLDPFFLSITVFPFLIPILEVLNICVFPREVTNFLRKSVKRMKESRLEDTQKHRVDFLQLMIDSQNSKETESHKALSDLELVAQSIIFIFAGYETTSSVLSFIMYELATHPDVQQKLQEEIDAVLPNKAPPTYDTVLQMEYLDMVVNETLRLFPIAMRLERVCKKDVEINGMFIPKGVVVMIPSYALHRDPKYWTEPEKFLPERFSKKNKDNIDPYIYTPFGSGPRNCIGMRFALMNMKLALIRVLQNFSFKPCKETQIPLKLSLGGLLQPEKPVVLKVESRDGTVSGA

For `COC(=O)NC(=S)Nc1ccccc1NC(=S)NC(=O)OC`, the molecule was called inactive in [1], in [2] and in test [6]. Besides, the AC50 in [3] was 15.1 µM (active); in [4] it was 4.73 µM (active); in [5], 0.486 µM (active).
On to `N#Cc1c[nH]cc1-c1cccc2c1OC(F)(F)O2`, for which the call in test [1] and in test [2] was inactive. For the same molecule, the AC50 is 3.64 µM (active) in test [3] and 4.19 µM (active) in test [5].
Consider `N#Cc1c(Cl)cccc1Cl`, for which the molecule was called inactive in [1], in test [2], in test [7], in [5] and in [6].
As to `CCN(CC)C(=O)C(C)Oc1cccc2ccccc12` (stereo unspecified), the molecule was called inactive in test [1], in test [2], in test [3] and in test [5].
As to `CC(C)Oc1cccc(NC(=O)c2ccccc2C(F)(F)F)c1`, the call in test [8], in test [2] and in test [6] was inactive. Also, the concentration at half-maximal activity (AC50) in [3] is 20 µM (active); in test [5], 15.9 µM (active).
Regarding `Nc1c(Cl)c(F)nc(OCC(=O)O)c1Cl`, the call in [9], in test [3], in test [10] and in [5] was inactive.
Regarding `Cc1cc(C)nc(Nc2ccccc2)n1`, the molecule was called inactive in test [1], in test [2], in [5] and in test [6]. Besides, the values for the AC50 in test [3] and in [4] were 7.59 µM (active) and 0.994 µM (active), respectively.
In the case of `CNC(=O)N(C)c1nnc(C(C)(C)C)s1`, the call in test [3], in test [7], in test [5] and in test [6] was inactive.
`CCOc1cc(C(C)(C)C)ccc1C1COC(c2c(F)cccc2F)=N1` (stereo unspecified): the molecule was called inactive in test [1] and in [2]. In addition, the half-maximal activity concentration (AC50) was 20 µM (active) in test [3], 4.69 µM (active) in test [4], 1.9 µM (active) in test [5] and 4.26 µM (active) in [6].
Consider `Cc1c(COC(=O)[C@@H]2[C@H](/C=C(\Cl)C(F)(F)F)C2(C)C)cccc1-c1ccccc1`, for which the result in [9] and in test [2] was inactive. The AC50 is 31.6 µM (active) in test [3], 0.623 µM (active) in test [5] and 3.44 µM (active) in test [6].
For `O=c1n(Cl)c(=O)n(Cl)c(=O)n1Cl`, the result in test [1], in test [2], in test [5] and in test [6] was inactive. The AC50 in [3] was 3.97 µM (active).
For `CN/C(=N\[N+](=O)[O-])NCc1cnc(Cl)s1`, the result in test [5] was inactive.
For the molecule `COC(=O)N(C(=O)N1CO[C@@]2(C(=O)OC)Cc3cc(Cl)ccc3C2=N1)c1ccc(OC(F)(F)F)cc1`, the molecule was called inactive in test [1], in test [2] and in test [7]. In addition, the AC50 in test [3] was 1.86 µM (active); in [5] it was 1.57 µM (active); in [6], 1.21 µM (active).
In the case of `CC1(C)CCC(=Cc2ccc(Cl)cc2)C1(O)Cn1cncn1` (stereo unspecified), the molecule was classed as inactive in test [1], in test [2], in test [7] and in test [6]. The AC50 is 4.02 µM (active) in test [3] and 253 µM (active) in test [5].
For the molecule `CC(C)Nc1nc(Cl)nc(NC(C)C)n1`, the molecule was called inactive in [2], in [7] and in [5]. The AC50 in test [3] was 11.4 µM (active); in test [4], 2.47 µM (active); in [6] it was 20 µM (active).
Regarding `CCCC(=NOCC)C1=C(O)CC(CC(C)SCC)CC1=O` (stereo unspecified), the outcome in test [1], in test [2], in test [3], in [7] and in test [5] was inactive. Besides, the AC50 in test [6] is 20 µM (active).
As for `COCC(=O)N(c1c(C)cccc1C)C(C)C(=O)OC` (stereo unspecified), the molecule was called inactive in test [1], in test [2], in [3] and in test [5]. Further, the AC50 in test [4] is 2.5 µM (active).
Regarding `CC(C)C1(C)N=C(c2ncccc2C(=O)O)NC1=O` (stereo unspecified), the outcome in test [9], in [2] and in test [5] was inactive.
With `Nc1cnn(-c2ccccc2)c(=O)c1Cl`, the result in test [1], in [2], in test [3], in [4] and in test [5] was inactive.
With `CCOC(=O)C(C)OC(=O)c1cc(Oc2ccc(C(F)(F)F)cc2Cl)ccc1[N+](=O)[O-]` (stereo unspecified), in [2], the call was inactive. The values for the concentration at half-maximal activity (AC50) in [3], in [5] and in [6] were 20 µM (active), 0.19 µM (active) and 4.03 µM (active), respectively.
